Inconclusive results are not listed. Values without a mark were called inactive. The source made the active and inactive calls.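 Rule for the calls, unless noted: active = viability at or below 27.92% in each of two runs, the all-compound median minus 4 SD; inconclusive = no clear call, values can overlap the other calls; inactive = the rest.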

A word on the viability: it is a read-out of living cells in per cent, often relative to untreated cells.

One assay in a line: growth suppression of beta-catenin knockout HCT116, pilot screen, human colon tumor cells (AID 823;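 active = cell viability at or below a set limit in both duplicate runs, the limit being the all-compound median minus 4 SD, cut at about 23% in these data, passing the limit was not always enough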;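 note: 0% = wells killed by 20 µM Hyamine and 100% = untreated DMSO cell wells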). The conditions noted are these: CellTiter-Glo, 60 h, at 10 µM, hits give low values.
Consider `Cn1c(=O)c2c(SCC(=O)N3CCN(c4ccccc4)CC3)nc(C3CC3)nc2n(C)c1=O`, for which the viability is 82.5%.
`CCOc1ccc(Nc2ncnc3c2cnn3-c2ccccc2)cc1`: the viability is 106%.
Consider `Cn1c(NC(=O)CCc2ccccc2)cc(=O)n(C)c1=O`, for which the viability is 102%.
Turning to `Cc1ccccc1Nc1ncnc2c1cnn2-c1ccccc1`, the viability was 86%.
Take `CCOc1ccccc1Nc1cc(C)nc2nc(C)nn12`: the viability was 104%.
On the same count and under the same terms, next, `CCOC(=O)CNC(=O)c1cn(CC(C)C)c(=O)c2cc(OC)c(OC)cc12`: 105%; `COc1ccc2cc(S(=O)(=O)N3CCOCC3)ccc2c1`: 94.4%.
For the compound `COc1ccc(CCNc2nc(=O)[nH]nc2C)cc1OC`, the viability is 96%.
Same read-out and setting: for `Cc1ccc(Cn2nnc3c(=O)n(Cc4ccccc4C)cnc32)cc1` the value was 92.7%; for `O=C(NCc1ccco1)c1cnccn1`, 98.7%; for `Cc1cccc(OCC2=N/C(=C\N(C)C)C(=O)O2)c1`, 97.2%.
On to `CCSc1nnc(NC(=O)CSc2nc3c(c(=O)n2-c2ccccc2)SCC3)s1`, for which the viability was 100%.
With `Clc1ccc(OCc2nnc(-c3ccccc3Br)o2)c(Cl)c1`, the viability is 95.9%.
Still for that read-out and setting: next, `O=C(COC(=O)c1ccccc1Oc1ccccc1)NCc1ccco1`: 61.6%; `CCNC(=O)c1c(C)nc2ccccn12`: 101%; `CCCCC(CC)CNC(=O)c1cccs1` (stereo not given): 79.2%.
For the compound `O=C(Sc1nnc(-c2ccccc2)o1)N1c2ccccc2Sc2ccccc21`, the viability is 85.1%.
`Cc1c(-n2cc(C(=O)O)c(=O)c3cc(F)c(N4CCCC4)c(F)c32)c(=O)n(-c2ccccc2)n1C`: the viability was 98.8%.
For `COc1ccc(N2CCN(S(=O)(=O)c3cccc4cccnc34)CC2)cc1`, the viability is 84.9%.
Same read-out and setting: next, `CCN1CCN(CC(=O)Nc2ccc3c(c2)OCO3)C(=O)C1=O`: 101%; `CC(=O)Nc1ccc(C(=O)c2ccccc2)cc1`: 95.4%.
On the same count and under the same terms, next, `Cn1c(=O)cc(N2CCCCC2)[nH]c1=O`: 111%; `Cc1csc2ncc(C(=O)NCc3ccccn3)c(=O)n12`: 100%; `Cc1c(C(=O)NCc2ccccn2)sc2nc(-c3ccccc3)cn12`: 112%.
On the same count and under the same terms, for `O=C(CSc1ccc2nnc(-c3ccc(Cl)cc3)n2n1)N1CCN(c2ccccc2)CC1` the value was 96.6%.
Turning to `O=S(=O)(NCCCN1CCN(c2ccccc2F)CC1)c1cccc2cccnc12`, the viability was 77.9%.
For the compound `Cc1ccc2cc(CCNS(=O)(=O)c3ccc(F)cc3)c(=O)[nH]c2c1`, the viability was 93%.
On the same count and under the same terms, next, `COc1ccc(-n2c(Cc3cccn3C)nnc2SCC(=O)N2CCC(C)CC2)cc1`: 94%; `CNc1oc(C)nc1S(=O)(=O)c1ccccc1`: 99.9%; `Cc1c(Cl)cccc1NC(=O)CN1C(=O)CSc2ncccc21`: 97.6%.
Same read-out and setting: for `O=C(CCN1CCc2ccccc2C1)Nc1ccccc1` the value was 89.8%.
Still for that read-out and setting: for `COc1cc2c(cc1OC)C1=C(C#N)CN(C3CCCCC3)CN1CC2` the value was 90%; for `O=C1CC(c2ccc(S(=O)(=O)NC3CC3)cc2)CN1` (stereo not given), 110%; for `CCOC(=O)Cn1c(=O)oc2cc(S(=O)(=O)N3CCc4ccccc43)ccc21`, 91.8%.
In the case of `O=C1CC(c2ccco2)CC2=C1C1c3ccccc3C(=O)N1c1ccccc1N2` (stereo not given), the viability is 7.74% (active).
Same read-out and setting: for `COc1ccc(Br)cc1C1CC(=O)N2CN(Cc3ccccc3)CSC2=C1C#N` (stereo not given) the value was 85%.
Take `C=C(C)Cn1c(COc2ccccc2)nnc1SCC(=O)O`: the viability was 89.7%.
The same measure, in the same setting: next, `Cc1onc(-c2ccccc2Cl)c1C(=O)OCn1nnc2ccccc2c1=O`: 84.4%; `Cc1cc(NC(=O)CSc2nc3c(c(=O)n2-c2ccccc2)SC(C)C3)no1` (stereo not given): 93%; `CCOc1ccc(C2CC(c3ccc(F)cc3)n3ncnc3N2)cc1` (stereo not given): 100%.

Another assay is described as follows: growth suppression of PTEN-deleted HCT116, pilot screen, cell-based, HCT116 clonal line, CellTiter-Glo (AID 824).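 Note: 0% = 20 µM Hyamine control and 100% = vehicle cell control.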 The conditions noted are these: 60 h, at 10 µM, hits give low values.
With `Cn1c(=O)c2c(SCC(=O)N3CCN(c4ccccc4)CC3)nc(C3CC3)nc2n(C)c1=O`, the viability was 79.8%.
On to `CCOc1ccc(Nc2ncnc3c2cnn3-c2ccccc2)cc1`, for which the viability was 108%.
On to `Cn1c(NC(=O)CCc2ccccc2)cc(=O)n(C)c1=O`, for which the viability was 96.9%.
Take `Cc1ccccc1Nc1ncnc2c1cnn2-c1ccccc1`: the viability is 84.3%.
On the same count and under the same terms, for `CCOc1ccccc1Nc1cc(C)nc2nc(C)nn12` the value was 97.2%.
On the same count and under the same terms, next, `CCOC(=O)CNC(=O)c1cn(CC(C)C)c(=O)c2cc(OC)c(OC)cc12`: 101%; `COc1ccc2cc(S(=O)(=O)N3CCOCC3)ccc2c1`: 99.2%.
On the same count and under the same terms, for `COc1ccc(CCNc2nc(=O)[nH]nc2C)cc1OC` the value was 96.5%; for `Cc1ccc(Cn2nnc3c(=O)n(Cc4ccccc4C)cnc32)cc1`, 82.3%.
Take `O=C(NCc1ccco1)c1cnccn1`: the viability was 101%.
Still for that read-out and setting: for `Cc1cccc(OCC2=N/C(=C\N(C)C)C(=O)O2)c1` the value was 91.3%; for `CCSc1nnc(NC(=O)CSc2nc3c(c(=O)n2-c2ccccc2)SCC3)s1`, 103%.
Turning to `Clc1ccc(OCc2nnc(-c3ccccc3Br)o2)c(Cl)c1`, the viability is 89.3%.
`O=C(COC(=O)c1ccccc1Oc1ccccc1)NCc1ccco1`: the viability was 67.1%.
Same read-out and setting: next, `CCNC(=O)c1c(C)nc2ccccn12`: 91%.
In the case of `CCCCC(CC)CNC(=O)c1cccs1` (stereo not given), the viability is 85.8%.
Same read-out and setting: for `O=C(Sc1nnc(-c2ccccc2)o1)N1c2ccccc2Sc2ccccc21` the value was 89.7%; for `Cc1c(-n2cc(C(=O)O)c(=O)c3cc(F)c(N4CCCC4)c(F)c32)c(=O)n(-c2ccccc2)n1C`, 87.8%.
With `COc1ccc(N2CCN(S(=O)(=O)c3cccc4cccnc34)CC2)cc1`, the viability is 83.6%.
Same read-out and setting: next, `CCN1CCN(CC(=O)Nc2ccc3c(c2)OCO3)C(=O)C1=O`: 100%.
As for `CC(=O)Nc1ccc(C(=O)c2ccccc2)cc1`, the viability was 92.5%.
On the same count and under the same terms, for `Cn1c(=O)cc(N2CCCCC2)[nH]c1=O` the value was 97%; for `Cc1csc2ncc(C(=O)NCc3ccccn3)c(=O)n12`, 96.7%; for `Cc1c(C(=O)NCc2ccccn2)sc2nc(-c3ccccc3)cn12`, 101%.
The same measure, in the same setting: for `O=C(CSc1ccc2nnc(-c3ccc(Cl)cc3)n2n1)N1CCN(c2ccccc2)CC1` the value was 85.5%; for `O=S(=O)(NCCCN1CCN(c2ccccc2F)CC1)c1cccc2cccnc12`, 77.4%; for `Cc1ccc2cc(CCNS(=O)(=O)c3ccc(F)cc3)c(=O)[nH]c2c1`, 80.5%.
Take `COc1ccc(-n2c(Cc3cccn3C)nnc2SCC(=O)N2CCC(C)CC2)cc1`: the viability was 94.5%.
Same read-out and setting: for `CNc1oc(C)nc1S(=O)(=O)c1ccccc1` the value was 98.1%.
Same read-out and setting: next, `Cc1c(Cl)cccc1NC(=O)CN1C(=O)CSc2ncccc21`: 89.5%; `O=C(CCN1CCc2ccccc2C1)Nc1ccccc1`: 89.3%; `COc1cc2c(cc1OC)C1=C(C#N)CN(C3CCCCC3)CN1CC2`: 81.1%.
With `O=C1CC(c2ccc(S(=O)(=O)NC3CC3)cc2)CN1` (stereo not given), the viability is 103%.
Take `CCOC(=O)Cn1c(=O)oc2cc(S(=O)(=O)N3CCc4ccccc43)ccc21`: the viability is 93.8%.
For the compound `O=C1CC(c2ccco2)CC2=C1C1c3ccccc3C(=O)N1c1ccccc1N2` (stereo not given), the viability is 7.59% (active).
`COc1ccc(Br)cc1C1CC(=O)N2CN(Cc3ccccc3)CSC2=C1C#N` (stereo not given): the viability is 87.5%.
Same read-out and setting: next, `C=C(C)Cn1c(COc2ccccc2)nnc1SCC(=O)O`: 90.6%; `Cc1onc(-c2ccccc2Cl)c1C(=O)OCn1nnc2ccccc2c1=O`: 87.3%; `Cc1cc(NC(=O)CSc2nc3c(c(=O)n2-c2ccccc2)SC(C)C3)no1` (stereo not given): 91.2%.
The same measure, in the same setting: next, `CCOc1ccc(C2CC(c3ccc(F)cc3)n3ncnc3N2)cc1` (stereo not given): 91.1%.

The values are drawn from PubChem BioAssay.
